Unmarked numbers belong to inactive results. Results filed as inconclusive are left out. The source made the active and inactive calls. Unless noted, calls follow the shape of the dose curve; as a rule, active = well fitted curve in the direction sought with a large enough effect; inconclusive = small, poorly fitted or top-dose-only effect, or another doubt; inactive = no such curve, though single readings can be large; an effect the other way counts as inactive or inconclusive.

Assay [1] is described as follows: Counterscreen for APE1 Inhibitors: Fluorescent Dye Displacement Validation Assay (AID 1707).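 Also: plate controls were ThO with dsDNA and no compound for no effect and ThO without dsDNA for full effect.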 In a few lines: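 Reaction mixture of 250 nM Thiazole Orange and 50 nM double-stranded abasic-site DNA was dispensed, compounds were pin-transferred, and fluorescence was read at endpoint (480 nm ex, 540 nm em). Reduced fluorescence indicated dye displacement by DNA binding.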
In general terms: The purpose of a counterscreen is to sort out artefacts and off-target activity.

Assay [2] concerns the target Endonuclease 4 (Escherichia coli (strain K12)) (UniProt P0A6C1). Description: Counterscreen for APE1 Inhibitors: qHTS Validation Assay for Inhibitors of Endonuclease IV (AID 1708). Also: % is scaled to controls: 0 for no effect and ±100 for the full control effect. In a few lines: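 Conditions: 2 nM enzyme, 50 nM TAMRA/BHQ-2 substrate, pH 7.5 Tris buffer with 2 mM MgCl2, RT. Compound preincubation 15 min; readout three fluorescence reads 60 s apart, third-minus-first.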

Assay [3] deals with Ferritin light chain (Equus caballus) (UniProt P02791). Description: qHTS Validation Assay for Identification of Novel General Anesthetics (AID 2323). Also: series mostly up to about 77 µM; % is scaled to controls: 0 for no effect and ±100 for the full control effect. In outline:
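Competitive displacement of the profluorescent anesthetic 1-AMA (50% saturated, PBS) from 10 uM apoferritin, 10 min, room temperature. Activity is normalized 380/535 nm fluorescence; concentration-response fitted with a four-parameter Hill equation.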
For orientation: Quantitative high-throughput screening tests each substance at several concentrations.

The target of assay [4] is ATP-dependent DNA helicase Q1 (Homo sapiens) (UniProt P46063). Description: qHTS Validation Assay for Inhibitors of RecQ-Like Dna Helicase 1 (RECQ1) (AID 2353).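 Also: plate controls were DMSO vehicle for no effect and enzyme-free control for full effect.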 In outline: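 RECQ1T1 50 nM; forked duplex (20 bp + 30-nt ss tails) 200 nM, ATP 2 mM final; pH 8.0, 2 mM MgCl2, 2.5 ug/ml poly(dI-dC); 15 min compound preincubation; discontinuous kinetic read over 2 h at RT.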

Assay [5] can be described thus: Validation screen for inhibitors of Lassa infection (AID 463096; calls by dose curve; also: % is scaled to controls: 0 for no effect and ±100 for the full control effect).
The nature of assay [6]: Quantitative high throughput screen for delayed death inhibitors of the malarial parasite plastid, 96 hour incubation (AID 488745). Also: nearly all actives have a fitted effect of over 70% in size. Also: potency is read from the fitted curve at half-maximal effect. In a few lines:
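Readout is firefly luciferase luminescence from an integrated reporter in P. falciparum; lower signal marks inhibited growth. Cultures at 2% hematocrit and 0.1% parasitemia were treated with compound across two generations (96 h, 37 C, 5% CO2).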

Assay [7] can be described thus: Quantitative high throughput screen for delayed death inhibitors of the malarial parasite plastid, 48 hour incubation (AID 488752). Also: nearly all actives have a fitted effect of over 65% in size. Also: potency is read from the fitted curve at half-maximal effect. In a few lines: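 First, compound was pinned into RPMI 1640 medium containing 0.5% Albumax. Next, reporter-parasite-infected erythrocytes were added to 2% hematocrit and 0.1% parasitemia. After 48 h at 37 C under 5% CO2, luciferase detection reagent was added and luminescence read.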

Assay [8] deals with M-phase phosphoprotein 8 (Homo sapiens) (UniProt Q99549). Description: qHTS Validation Assay for Inhibitors for MPP8 Chromodomain Interactions with Methylated Histone Tails (AID 488949). Also: nearly all actives have a fitted effect of over 55% in size. Also: potency is read from the fitted curve at half-maximal effect. In outline: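 AlphaScreen proximity signal from streptavidin donor and Ni-chelate acceptor beads (10 ug/mL each) reported binding of MPP8 to trimethyl-K9 H3(1-18) peptide, both at 50 nM. The complex formed 30 min before a 30 min compound exposure at room temperature, in PBS pH 7.4.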

The target of assay [9] is Transient receptor potential cation channel subfamily V member 1 (Homo sapiens) (UniProt Q8NER1). Description: HTS Assay for Compounds that Act as Enhancers of the Vanilloid Receptor 1 (AID 488979). Also: 0% is about no effect. In a few lines: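 TRPV1 cells loaded with Fluo-8 calcium dye; compound added and Ca2+ signal (ex 480/em 520 nm) followed 3 min, then capsaicin at EC20 added and read 2 more min to detect enhancement.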

Assay [10] concerns the target Thyrotropin receptor (Homo sapiens) (UniProt P16473). The experiment in a line: qHTS Assay for Antagonists of the Thyroid Stimulating Hormone Receptor (AID 488980). Also: series mostly up to about 58 µM; 0% is about no effect. In outline: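 Inhibition of cAMP raised by EC80 TSH (4 nM final) was read by HTRF, with lysate cAMP competing against cAMP-d2 for cryptate antibody after 30 min at room temperature. The cells were transfected HEK293 held in phosphodiesterase inhibitor RO 20-1724 at 70 uM.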

Assay [11] has as its target Thyrotropin-releasing hormone receptor (Homo sapiens) (UniProt P34981). The experiment in a line: qHTS for Small Molecule Agonists and Allosteric Enhancers of Human TRH Receptor: Validation Screen for Agonists (AID 493127;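 active = calcium activation more than 3 SD above the typical response in the agonist read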;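 also: intracellular calcium rise by fluo-8 fluorescence before TRH EC20 addition; 0% is about no effect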). The following applies: TRH receptor agonist cell assay; at 2 µM; hits give high values. In a few lines: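 Compounds are added by online pintool to dye-loaded TRHR cells while fluorescence is recorded every second. A rise in calcium signal during the agonist read marks activation; a later 10 nM TRH addition (EC20) serves the separate enhancer mode.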

For assay [12], the target named is Galactokinase (Homo sapiens) (UniProt P51570). Description: qHTS Validation Assay for Inhibitors of Human Galactokinase (GALK) (AID 493189). Also: 0% is about no effect. In outline:
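Inhibition was measured as remaining ATP, detected by luciferase luminescence after a 1 h room-temperature reaction. Final conditions: 5 nM GALK, 100 uM galactose, 35 uM ATP, pH 8.0 HEPES buffer.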

Assay [13] can be described thus: Validation screen for small molecules that induce DNA re-replication in SW480 colon adenocarcinoma cells (AID 504364). Also: 0% is about no effect. In a few lines:
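Image-based qHTS: compounds were incubated with SW480 cells for 48 hr, nuclei stained with Hoechst, and per-nucleus fluorescence intensity scanned to flag cells with excess DNA content.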

Assay [14] can be described thus: MultiTox-Fluor Cytotoxicity Assay - LYMP1-001 - Live Cells (AID 947).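 Also: 0% = DMSO only and full inhibition = tetraoctylammonium bromide control.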
In assay [15] the target is Retinoic acid receptor RXR-alpha (Homo sapiens) (UniProt P19793). Description: qHTS assay for small molecule agonists of retinoid X receptor alpha signaling (AID 588544; calls by dose curve;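 also: 0% = DMSO basal wells and 100% = reference agonist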).
A short description of assay [16]: qHTS assay for small molecule activators of the human pregnane X receptor (PXR) signaling pathway (AID 720659; call rule not given here; also: 0% is about no effect).
The target of assay [17] is Rap guanine nucleotide exchange factor 4 (Homo sapiens) (UniProt Q8WZA2). The experiment in a line: Confirmatory qHTS for antagonist of cAMP-regulated guanine nucleotide exchange factor 4 (EPAC2) (AID 1645885). Also: nearly all actives have a fitted effect of over 25% in size. Also: potency is read from the fitted curve at half-maximal effect. As to activity change, negative = inhibition: % is scaled to controls: 0 for no effect and ±100 for the full control effect.
Assay [18] deals with Estrogen receptor (Homo sapiens) (UniProt P03372). Description: qHTS assay for small molecule agonists of estrogen receptor alpha signaling (AID 588514; calls by dose curve; also: nearly all actives have a fitted effect of over 70% in size; also: potency is read from the fitted curve at half-maximal effect;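 as to activation: 0% = vehicle only and 100% = reference agonist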). In outline:
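Efficacy is expressed against 20 nM 17-beta-estradiol (100%) and DMSO basal (0%); EC50 from Hill equation. Assay: beta-lactamase reporter in ER-alpha-UAS-bla HEK 293 cells, 18 h compound incubation, CCF4 detection.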

The nature of assay [19]: qHTS Assay for Identification of Small Molecule Antagonists for NFkB Signaling Pathway (AID 895; active = well fitted inhibition curve with a large enough effect in the signal ratio, with a control signal flat, not every such curve was filed as active; the % refers to the signal ratio; also: potency is read from the fitted curve at half-maximal effect). In a few lines: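 ME-180 NFkB-bla cells (beta-lactamase under NFkB response element), plated overnight, treated with compound then 10 pM TNF alpha (about EC50) for 5 hrs at 37 C. LiveBLAzer FRET read at 460/530 nm emission, 405 nm excitation.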
In assay [20] the target is Muscarinic acetylcholine receptor M1 (Rattus norvegicus) (UniProt P08482). The experiment in a line: qHTS Assay for Antagonists of Acetylcholine Muscarinic M1 Receptor: Kinetic Measurement of Intracellular Calcium Response (AID 943). Also: nearly all actives have a fitted effect of over 75% in size. Also: potency is read from the fitted curve at half-maximal effect.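 As to activity change, negative = inhibition: Fluo-4 calcium signal as peak divided by basal fluorescence over 4 min; series mostly up to about 35 µM.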 In outline: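 Antagonism is measured as inhibition of the carbachol-evoked calcium rise in CHO cells transfected with rat M1. Cells are dye-loaded, exposed to compound for 10 min, then stimulated with 100 nM carbachol (EC80).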

Chain of Thyrotropin-releasing hormone receptor (Homo sapiens) (P34981 whole entry, looked up): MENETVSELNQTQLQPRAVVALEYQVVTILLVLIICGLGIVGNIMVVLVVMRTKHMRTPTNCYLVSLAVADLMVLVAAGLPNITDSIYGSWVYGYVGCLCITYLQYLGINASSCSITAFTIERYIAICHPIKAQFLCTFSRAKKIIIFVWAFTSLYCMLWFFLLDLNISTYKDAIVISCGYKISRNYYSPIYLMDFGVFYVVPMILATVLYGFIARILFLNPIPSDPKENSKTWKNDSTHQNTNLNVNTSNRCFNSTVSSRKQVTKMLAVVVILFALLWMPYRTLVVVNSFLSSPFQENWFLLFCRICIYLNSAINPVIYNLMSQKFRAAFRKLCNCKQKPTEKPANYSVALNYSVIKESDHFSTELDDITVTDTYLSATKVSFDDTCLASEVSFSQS
Chain of Estrogen receptor (Homo sapiens) (P03372 whole entry, looked up): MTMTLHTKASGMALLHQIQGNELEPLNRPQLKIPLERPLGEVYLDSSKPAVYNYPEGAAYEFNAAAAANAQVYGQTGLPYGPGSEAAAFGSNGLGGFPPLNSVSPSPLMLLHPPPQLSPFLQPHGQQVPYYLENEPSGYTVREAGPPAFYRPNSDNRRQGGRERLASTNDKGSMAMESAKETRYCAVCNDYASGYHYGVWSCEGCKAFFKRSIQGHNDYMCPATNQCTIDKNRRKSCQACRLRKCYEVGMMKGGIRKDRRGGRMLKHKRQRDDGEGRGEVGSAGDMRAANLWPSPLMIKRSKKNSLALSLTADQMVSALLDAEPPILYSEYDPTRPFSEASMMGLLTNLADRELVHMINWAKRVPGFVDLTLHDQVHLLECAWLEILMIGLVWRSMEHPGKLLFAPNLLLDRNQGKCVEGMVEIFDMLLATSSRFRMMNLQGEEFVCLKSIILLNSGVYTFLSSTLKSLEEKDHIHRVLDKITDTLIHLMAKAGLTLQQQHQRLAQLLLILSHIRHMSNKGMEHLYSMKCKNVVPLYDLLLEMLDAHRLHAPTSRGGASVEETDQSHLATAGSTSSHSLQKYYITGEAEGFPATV
Chain of Rap guanine nucleotide exchange factor 4 (Homo sapiens) (Q8WZA2 whole entry, looked up): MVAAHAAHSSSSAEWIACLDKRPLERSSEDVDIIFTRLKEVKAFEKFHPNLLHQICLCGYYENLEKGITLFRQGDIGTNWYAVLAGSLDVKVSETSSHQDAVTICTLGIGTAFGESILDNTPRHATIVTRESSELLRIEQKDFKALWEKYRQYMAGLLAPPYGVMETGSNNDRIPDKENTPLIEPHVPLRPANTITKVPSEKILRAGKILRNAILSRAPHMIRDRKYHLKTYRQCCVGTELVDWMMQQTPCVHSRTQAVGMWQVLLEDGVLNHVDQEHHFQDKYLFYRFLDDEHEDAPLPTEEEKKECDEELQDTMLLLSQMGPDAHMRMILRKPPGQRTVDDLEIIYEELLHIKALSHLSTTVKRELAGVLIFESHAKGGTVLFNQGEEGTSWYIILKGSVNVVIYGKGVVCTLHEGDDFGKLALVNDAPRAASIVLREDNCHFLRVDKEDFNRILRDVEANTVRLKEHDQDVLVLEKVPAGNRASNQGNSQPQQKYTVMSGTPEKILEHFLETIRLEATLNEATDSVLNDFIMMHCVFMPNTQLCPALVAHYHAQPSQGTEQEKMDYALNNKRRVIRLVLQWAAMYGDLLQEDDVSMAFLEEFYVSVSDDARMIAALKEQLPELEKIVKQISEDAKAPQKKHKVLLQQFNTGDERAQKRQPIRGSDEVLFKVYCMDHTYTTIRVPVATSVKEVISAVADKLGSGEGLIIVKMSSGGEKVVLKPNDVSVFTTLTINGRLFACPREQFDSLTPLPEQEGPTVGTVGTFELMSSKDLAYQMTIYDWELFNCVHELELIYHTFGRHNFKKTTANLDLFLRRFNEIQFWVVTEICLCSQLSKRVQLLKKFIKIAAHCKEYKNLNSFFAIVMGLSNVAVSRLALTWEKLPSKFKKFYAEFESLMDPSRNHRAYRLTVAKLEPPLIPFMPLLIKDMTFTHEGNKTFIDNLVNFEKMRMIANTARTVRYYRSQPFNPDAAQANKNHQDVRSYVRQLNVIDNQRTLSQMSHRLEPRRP
Chain of Retinoic acid receptor RXR-alpha (Homo sapiens) (P19793 whole entry, looked up): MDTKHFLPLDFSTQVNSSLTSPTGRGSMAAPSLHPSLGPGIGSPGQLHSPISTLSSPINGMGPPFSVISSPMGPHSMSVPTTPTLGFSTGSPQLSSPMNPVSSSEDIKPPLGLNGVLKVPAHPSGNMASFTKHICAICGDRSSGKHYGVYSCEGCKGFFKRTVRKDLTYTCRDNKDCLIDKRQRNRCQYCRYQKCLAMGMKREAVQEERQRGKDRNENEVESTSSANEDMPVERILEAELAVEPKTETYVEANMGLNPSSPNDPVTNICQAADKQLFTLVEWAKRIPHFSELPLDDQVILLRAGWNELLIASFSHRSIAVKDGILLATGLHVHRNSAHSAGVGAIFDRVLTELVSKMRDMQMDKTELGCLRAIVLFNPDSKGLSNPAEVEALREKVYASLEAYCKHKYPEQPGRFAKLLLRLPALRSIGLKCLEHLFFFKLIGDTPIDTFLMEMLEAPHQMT
Chain of M-phase phosphoprotein 8 (Homo sapiens) (Q99549 whole entry, looked up): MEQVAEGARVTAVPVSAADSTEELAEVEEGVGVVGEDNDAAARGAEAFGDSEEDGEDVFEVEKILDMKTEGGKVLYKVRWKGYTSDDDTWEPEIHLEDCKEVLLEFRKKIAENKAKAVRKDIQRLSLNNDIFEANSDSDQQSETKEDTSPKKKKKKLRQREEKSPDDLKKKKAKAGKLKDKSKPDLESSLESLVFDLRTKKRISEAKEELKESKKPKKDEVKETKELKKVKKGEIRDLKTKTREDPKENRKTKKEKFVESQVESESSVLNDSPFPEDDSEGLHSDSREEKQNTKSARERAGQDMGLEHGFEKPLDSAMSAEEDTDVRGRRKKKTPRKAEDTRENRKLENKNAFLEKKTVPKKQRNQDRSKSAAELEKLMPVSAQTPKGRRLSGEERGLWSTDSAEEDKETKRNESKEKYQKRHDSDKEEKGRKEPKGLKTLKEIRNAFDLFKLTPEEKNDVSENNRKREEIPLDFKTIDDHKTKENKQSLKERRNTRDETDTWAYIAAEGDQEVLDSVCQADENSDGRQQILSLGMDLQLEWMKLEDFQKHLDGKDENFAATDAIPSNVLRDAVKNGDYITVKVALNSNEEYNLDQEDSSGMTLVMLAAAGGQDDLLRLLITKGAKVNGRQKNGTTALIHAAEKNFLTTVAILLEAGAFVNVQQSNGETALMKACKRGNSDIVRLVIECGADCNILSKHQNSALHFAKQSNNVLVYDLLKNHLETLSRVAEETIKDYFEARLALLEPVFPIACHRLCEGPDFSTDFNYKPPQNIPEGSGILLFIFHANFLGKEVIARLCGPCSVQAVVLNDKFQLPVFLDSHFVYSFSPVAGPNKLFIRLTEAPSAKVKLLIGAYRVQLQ
Chain of Transient receptor potential cation channel subfamily V member 1 (Homo sapiens) (Q8NER1 whole entry, looked up): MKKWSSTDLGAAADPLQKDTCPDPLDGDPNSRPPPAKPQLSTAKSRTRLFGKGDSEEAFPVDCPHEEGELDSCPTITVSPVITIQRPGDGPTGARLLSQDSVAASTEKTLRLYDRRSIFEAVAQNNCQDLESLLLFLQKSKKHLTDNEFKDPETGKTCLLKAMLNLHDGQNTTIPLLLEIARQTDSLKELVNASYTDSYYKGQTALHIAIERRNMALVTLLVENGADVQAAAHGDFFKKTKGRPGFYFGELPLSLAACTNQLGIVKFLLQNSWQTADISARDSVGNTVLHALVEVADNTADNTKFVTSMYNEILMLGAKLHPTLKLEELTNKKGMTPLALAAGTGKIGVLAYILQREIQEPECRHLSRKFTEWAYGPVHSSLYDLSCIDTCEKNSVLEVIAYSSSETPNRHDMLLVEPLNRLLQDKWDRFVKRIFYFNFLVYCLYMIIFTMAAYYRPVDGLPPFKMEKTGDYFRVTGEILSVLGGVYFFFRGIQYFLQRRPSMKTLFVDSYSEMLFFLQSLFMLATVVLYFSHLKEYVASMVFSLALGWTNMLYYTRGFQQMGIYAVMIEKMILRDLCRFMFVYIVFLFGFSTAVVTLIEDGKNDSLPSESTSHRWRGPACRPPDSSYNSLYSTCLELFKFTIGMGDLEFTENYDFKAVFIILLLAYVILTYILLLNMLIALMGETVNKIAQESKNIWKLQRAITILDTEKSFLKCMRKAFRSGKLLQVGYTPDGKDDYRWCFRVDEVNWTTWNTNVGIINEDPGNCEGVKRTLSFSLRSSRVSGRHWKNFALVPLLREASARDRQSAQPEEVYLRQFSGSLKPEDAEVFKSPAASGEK
Chain of Ferritin light chain (Equus caballus) (P02791 2-175 limits assumed): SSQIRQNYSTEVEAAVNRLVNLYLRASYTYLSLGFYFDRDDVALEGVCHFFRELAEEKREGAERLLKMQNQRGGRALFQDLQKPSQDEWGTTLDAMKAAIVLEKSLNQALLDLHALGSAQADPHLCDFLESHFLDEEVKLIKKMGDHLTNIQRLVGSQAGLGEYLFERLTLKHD
Chain of ATP-dependent DNA helicase Q1 (Homo sapiens) (P46063 whole entry, looked up): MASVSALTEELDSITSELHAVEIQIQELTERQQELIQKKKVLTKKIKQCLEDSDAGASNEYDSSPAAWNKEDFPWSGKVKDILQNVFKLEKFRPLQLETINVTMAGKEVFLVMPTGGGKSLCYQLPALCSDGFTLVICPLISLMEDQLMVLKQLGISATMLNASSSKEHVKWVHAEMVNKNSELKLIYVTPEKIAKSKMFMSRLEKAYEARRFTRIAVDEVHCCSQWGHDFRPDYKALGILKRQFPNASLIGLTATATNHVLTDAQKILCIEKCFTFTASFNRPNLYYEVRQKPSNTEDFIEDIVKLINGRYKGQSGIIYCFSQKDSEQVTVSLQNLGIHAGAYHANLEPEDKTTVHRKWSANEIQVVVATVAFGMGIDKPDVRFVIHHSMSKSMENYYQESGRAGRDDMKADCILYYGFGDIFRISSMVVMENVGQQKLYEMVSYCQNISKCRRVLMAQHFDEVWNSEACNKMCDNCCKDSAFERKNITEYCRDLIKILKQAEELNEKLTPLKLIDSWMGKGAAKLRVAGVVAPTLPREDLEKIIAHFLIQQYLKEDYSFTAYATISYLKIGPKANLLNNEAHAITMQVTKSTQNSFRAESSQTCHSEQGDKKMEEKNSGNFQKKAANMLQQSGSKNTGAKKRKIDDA

Consider `CCCN1CCc2cccc3c2C1Cc1ccc(O)c(O)c1-3` (stereo not given), for which the result in assay [1], in [4], in assay [9], in assay [10], in assay [12] and in assay [13] was inactive. The Potency entry in [2], in assay [3] and in assay [5] was “inactive” throughout. In addition, the Potency was 2940 nM (active) in assay [6], 1850 nM (active) in assay [7] and 20000 nM (active) in assay [8]. The activation in [11] was 1.44%.

As for `ClC(Cl)=C(c1ccc(Cl)cc1)c1ccc(Cl)cc1`, the Potency entry in assay [14] and in assay [15] was “inactive” each time.

Turning to `C=CCc1ccc(OC)cc1`, in [15], the Potency result is “inactive”. Also, the compound was classed as inactive in [16].

As for `O=C1C=CC(=O)c2c(O)cccc21`, in assay [17], the Potency result is “inactive”.

With `C[C@]12CC[C@H](O)CC1=CCC1C2CC[C@]2(C)C(=O)CC[C@@H]12` (stereo not given in full), the compound was called inactive in [1], in assay [4], in assay [9], in [10], in assay [12] and in assay [13]. Moreover, the Potency entry in assay [2], in [3], in [5], in assay [6], in assay [7] and in assay [8] was “inactive” each time. Moreover, the activation in [11] is 0.438%.

Consider `COP(=S)(OC)Oc1ccc([N+](=O)[O-])cc1`, for which the Potency result in assay [18] is “inactive”. Moreover, the outcome in assay [16] was inactive.

Turning to `CC(C)[C@@]1(NC(=O)[C@@H]2C[C@@H]3c4cccc5[nH]cc(c45)C[C@H]3N(C)C2)O[C@@]2(O)C3CCCN3C(=O)[C@H](Cc3ccccc3)N2C1=O` (stereo not given in full), the compound was classed as inactive in assay [1], in [4], in assay [9], in assay [10] and in assay [12]. Moreover, the Potency result in assay [2] and in assay [3] was “inactive” in each case. Moreover, the Potency in assay [6] was 1470 nM (active); in assay [7], 1650 nM (active). The activation in assay [11] was 0.125%.

Consider `O=C1c2ccccc2-c2cccc3cccc1c23`, for which the Potency result in [17] is “inactive”.

As for `O=C(OC1CCN(CCCl)CC1)C(c1ccccc1)c1ccccc1`, the values for the Potency in assay [19] and in assay [20] were 2510 nM (active) and 112 nM (active), respectively. The call in assay [1], in assay [4], in [9], in assay [10], in assay [12] and in [13] was inactive. For the same compound, the Potency entry in [3], in assay [5] and in assay [8] was “inactive” each time. Further, the activation in assay [11] is -9.25%. Besides, the activity change, negative = inhibition in [17] is -6.11% [at 12.7 µM].

For the compound `CC(C)C[C@H]1C(=O)N2CCCC2[C@]2(O)O[C@](NC(=O)[C@@H]3C=C4c5cccc6[nH]c(Br)c(c56)C[C@H]4N(C)C3)(C(C)C)C(=O)N12` (stereo not given in full), the Potency result in assay [5] is “inactive”.

Regarding `CNC(=O)O/N=C/C(C)(C)SC`, the Potency entry in assay [14] is “inactive”.

Turning to `COc1cc2c(cc1-c1cc3cc4ccoc4cc3oc1=O)OCO2`, in assay [17], the Potency was 987 nM (active).

Regarding `O=C(O)COc1ccc(Cl)cc1Cl`, the compound was called inactive in assay [16].

`CCNc1nc(Cl)nc(NC(C)C)n1`: the Potency entry in assay [14], in assay [18] and in assay [15] was “inactive” in each case.

In the case of `O=S1OCC2C(CO1)C1(Cl)C(Cl)=C(Cl)C2(Cl)C1(Cl)Cl` (stereo not given), the Potency in assay [18] was 1410 nM (active).

`COc1ccc(OC)c([C@H](O)[C@H](C)N)c1`: the Potency entry in assay [19] and in assay [20] was “inactive” each time.

Take `COC(=O)NC(=S)Nc1ccccc1NC(=S)NC(=O)OC`: the Potency entry in [18] is “inactive”.

Consider `CS(=N)(=O)CC[C@@H](N)C(=O)O` (stereo not given in full), for which, in assay [20], the Potency result was “inactive”.

For `C#CCN(C)[C@@H](C)Cc1ccccc1`, the Potency result in assay [19] is “inactive”.

Regarding `CCc1cccc(CC)c1N(COC)C(=O)CCl`, the Potency entry in [14] and in [15] was “inactive” each time.

Regarding `ClC1=C(Cl)C2(Cl)C3C(Cl)C=CC3C1(Cl)C2(Cl)Cl` (stereo not given), in [16], the call was inactive.

For the compound `NC[C@H](O)c1ccc(O)cc1`, in [20], the Potency result is “inactive”.

With `c1ccc(N=Nc2ccccc2)cc1`, in [16], the compound was called inactive.
